Experimental data published in PubChem BioAssay (NCI).
The panel holds about 83,000 compounds, 20% with a hit somewhere; the sample as a whole holds those more often.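 Testing used 96-well plates and a 48-hour single-concentration exposure. Example: -40 means 40% of the starting cells died.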 The source made the active and inactive calls. Rule for the calls: active = growth percent below 10; inactive = the rest.

Tests used:
Test in all cases: NCI-60 one-dose screen, 48 h (100 = growth as untreated, 0 = no growth, -100 = all killed)
Settings in all cases: 10 µM unless noted
[1] = system: HCT-15 colon
[2] = system: HT29 colon
[3] = system: SNB-75 CNS
[4] = system: SNB-19 CNS
[5] = system: U251 CNS
[6] = system: PC-3 prostate
[7] = system: LOX IMVI melanoma
[8] = system: SK-MEL-28 melanoma
[9] = system: SK-MEL-2 melanoma
[10] = system: EKVX NSCLC
[11] = system: SN12C renal
[12] = system: UO-31 renal
[13] = system: TK-10 renal
[14] = system: ACHN renal
[15] = system: CAKI-1 renal
[16] = system: A498 renal
[17] = system: CCRF-CEM leukemia
[18] = system: MOLT-4 leukemia
[19] = system: UACC-62 melanoma

Measured: growth

N#Cc1cnc2cc(OC[C@@H](O)CO)c(NC(=O)C3CCCC3)cc2c1Nc1ccc(OCc2cccc(F)c2)c(Cl)c1
inactive: [1] 29.4% | [4] 65.3% | [5] 61.9% | [11] 13.8% | [12] 35.3% | [13] 29.5% | [14] 40.2% | [15] 59.4% | [16] 55.5%
active: [2] -11.3% | [3] -0.333% | [6] -58.9% | [7] -84.8% | [8] -85.2% | [9] -56.9% | [10] -36.8% | [17] -26.8% | [18] 6.26%

O=c1[nH]c(=S)[nH]c2nc[nH]c12
inactive: [1] 99.5% | [2] 103% | [3] 84.6% | [4] 107% | [5] 105% | [6] 96.9% | [19] 97.6% | [8] 110% | [9] 117% | [10] 97.2% | [11] 96.2% | [12] 62.7% | [13] 113% | [14] 104% | [15] 108% | [16] 93.4% | [17] 106% | [18] 97.8%

COc1cc(-c2cc3cc(O)ccc3oc2=O)cc(OC)c1OC
inactive: [1] 91.4% | [2] 103% | [3] 65.3% | [4] 95.5% | [5] 99.3% | [6] 85.3% | [7] 103% | [9] 92.7% | [10] 78.7% | [11] 93.6% | [12] 66.7% | [13] 104% | [14] 81.8% | [15] 84.6% | [16] 100% | [17] 94.5% | [18] 94.2%

COc1c(N)c2c(c([N+](=O)[O-])c1OC)C(=O)OC2
inactive: [1] 105% | [2] 102% | [3] 98.7% | [4] 102% | [5] 110% | [6] 96.7% | [19] 102% | [8] 108% | [9] 102% | [10] 111% | [11] 93.5% | [12] 83.4% | [13] 103% | [14] 117% | [15] 115% | [16] 104% | [17] 96.2% | [18] 81.2%

C=C(C)[C@@H]1CC[C@]2(C=O)CC[C@]3(C)[C@H](CC[C@@H]4[C@@]5(C)C/C(=C/c6cccnc6)C(=O)C(C)(C)[C@@H]5CC[C@]43C)[C@@H]12
active: [12] -33.9%
inactive: [1] 57.6% | [2] 72% | [3] 101% | [4] 84.4% | [5] 73.4% | [6] 41.8% | [19] 61.5% | [8] 93.3% | [9] 88.5% | [10] 88.5% | [11] 77.1% | [13] 134% | [14] 61.6% | [15] 50.1% | [16] 98.3% | [17] 27.7% | [18] 49.9%

N#CC1=C(N)Oc2ccc3ccccc3c2C1c1ccccc1Cl (stereo not drawn)
active: [3] -2.04%
inactive: [1] 24% | [2] 22.2% | [4] 33.9% | [5] 37.2% | [6] 46.1% | [19] 24.2% | [8] 61.1% | [9] 45.9% | [10] 42.5% | [11] 50% | [12] 48.9% | [13] 118% | [14] 49.9% | [15] 34.5% | [16] 40.1% | [17] 26.1% | [18] 26.7%

N#CC1=C(N)Oc2ccc3ccccc3c2C1c1ccccc1 (stereo not drawn)
inactive: [1] 19.5% | [2] 17.7% | [4] 29.5% | [5] 32.5% | [6] 40.6% | [19] 18.6% | [8] 54.6% | [9] 49.7% | [10] 39% | [11] 42.2% | [12] 44.9% | [13] 121% | [14] 37.3% | [15] 23.3% | [16] 21.5% | [17] 20.7% | [18] 32.6%
active: [3] -16.3%

CCN1CCN(C(=O)[C@]23CC[C@@H](C)[C@H](C)[C@H]2C2=CC[C@@H]4[C@@]5(C)C/C(=C/c6cccc(OC)c6OC)C(=O)C(C)(C)[C@@H]5CC[C@@]4(C)[C@]2(C)CC3)CC1
inactive: [1] 19.2% | [2] 21.5% | [3] 35.6% | [4] 53.1% | [5] 38.4% | [6] 18.8% | [19] 57.4% | [8] 58.7% | [9] 84.6% | [10] 27.7% | [11] 43.2% | [12] 30.3% | [13] 95.9% | [14] 41.9% | [15] 31.4% | [16] 77.7% | [17] 30.2% | [18] 10.1%
